Experiment [1] has as its target T1, Aspartate--tRNA(Asp/Asn) ligase (Mycobacterium tuberculosis (strain ATCC 25618 / H37Rv)) (UniProt P9WFW3). Also: in the data most compounds retested in dose-response had high values.
T1 sequence (whole entry): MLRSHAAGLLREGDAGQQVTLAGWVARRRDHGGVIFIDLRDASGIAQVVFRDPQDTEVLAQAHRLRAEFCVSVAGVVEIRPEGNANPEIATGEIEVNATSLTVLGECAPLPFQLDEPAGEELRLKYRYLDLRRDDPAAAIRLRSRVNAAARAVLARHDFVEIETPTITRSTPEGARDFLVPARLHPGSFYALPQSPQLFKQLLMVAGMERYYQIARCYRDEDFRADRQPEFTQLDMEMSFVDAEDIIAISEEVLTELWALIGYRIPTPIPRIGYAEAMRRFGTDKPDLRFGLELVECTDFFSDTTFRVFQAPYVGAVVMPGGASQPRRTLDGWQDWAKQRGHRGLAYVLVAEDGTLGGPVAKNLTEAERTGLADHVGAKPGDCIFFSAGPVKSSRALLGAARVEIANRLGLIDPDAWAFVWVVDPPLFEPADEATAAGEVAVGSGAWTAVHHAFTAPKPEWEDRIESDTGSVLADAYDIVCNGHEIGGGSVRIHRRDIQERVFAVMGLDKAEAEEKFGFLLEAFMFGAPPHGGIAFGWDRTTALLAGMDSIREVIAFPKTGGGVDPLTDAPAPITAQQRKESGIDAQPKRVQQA
Kind of experiment: Assay for Asp RNA synthetase-1 from Mycobacterium tuberculosis. It is filed as functional. The note with it: 30 µM. Also on record: scale not given: direction of the effect not stated beside the values.

Experiment [2] concerns the target Shiga toxin 2 (Escherichia coli O157:H7) (UniProt P09385+P09386). The experiment can be described thus: E. coli 0.157:H7 Shiga Toxin SOP - stx2 screening assay. Also on record: scale not given: direction of the effect not stated beside the values. It is filed as functional. The note with it: 30 µM.

Structures are written as SMILES.

As for `CCn1ncnc1C1CC(=O)NCc2nc3ccccn3c21` (centres undefined), the Percent Effect in experiment [1] is -2.72%; in experiment [2], 2.83%.
The like results for `CCC(C)(C)NC(=O)Cn1nc(C)nc1-c1cccc(C)c1` were, in that order, 1.4% and 5.46%.
The like results for `Cn1cnc2c(N3CCCC3)nc(C3CCNCC3)cc21` were, in that order, 3.17% and -31.9%.
The like results for `Cn1nc2c(cc1=O)CN(CCc1nc3ccccc3c(=O)[nH]1)CC2` were, in that order, 7.01% and 2.17%.
Take `COCC1CC2(CCN(Cc3cnn(C)c3)CC2)CN1C(C)C` (centres undefined): the values for the Percent Effect in experiment [1] and in experiment [2] were 10.7% and -9.26%, respectively.
The like results for `CN(C)CC(=O)N1C[C@H]2CCC[C@@]2(COc2ccccn2)C1` were, in that order, 1.75% and 13.5%.
The like results for `CCCNC(=O)CNc1cc(C#N)ccc1OCC` were, in that order, -8.31% and -4.19%.
The like results for `CCn1nccc1CNC(=O)C1CCCC1` were, in that order, 11.4% and -65.5%.
With `CS(=O)(=O)NCC1CCCN(Cc2ccc(F)c3cccnc23)C1` (centres undefined), the figures for the Percent Effect in experiment [1] and in experiment [2] were 5.29% and -44.4%, respectively.
The like results for `Cc1nc[nH]c1CN1CCN(C(=O)CCC(F)(F)F)[C@H]2CS(=O)(=O)C[C@H]21` were, in that order, -2.31% and 17.8%.
The like results for `CC(Cn1cccn1)NC(=O)NCc1ccccn1` (centres undefined) were, in that order, -4.37% and -30.2%.
The like results for `Cn1cc(CN2CCCN(C(=O)c3cc[nH]n3)CC2)cn1` were, in that order, -4.23% and -19.9%.
Consider `O=C([C@H]1COC[C@H]2CN(Cc3ccco3)C[C@H]21)N1CCCO1`, for which the Percent Effect in experiment [1] was 6.23%; in experiment [2], -30.2%.
Consider `O=C(NCC(=O)N1CCCCC1)c1ccoc1`, for which the Percent Effect in experiment [1] was 6.71%; in experiment [2], -16.3%.
The like results for `COc1ccccc1C(=O)NC(C)CC(=O)O` (centres undefined) were, in that order, -5.28% and -19.9%.
The like results for `CC(OCC1CC1)C(=O)N1CCCN(Cc2cnn(C)c2)CC1` (centres undefined) were, in that order, 1.41% and -83.1%.
The like results for `Cn1c(CN2CCN(CC3CC3)CC2)nnc1C1CCC1` were, in that order, 8.05% and -37.5%.
`CCc1cnc(CN2CCCC2c2noc(C3CC3)n2)o1` (centres undefined): the Percent Effect in experiment [1] was determined as 2.19%; in experiment [2], 19.7%.
The like results for `COCC1c2c(cnn2CC2CC2)CCN1Cc1ccc(OC)cc1` (centres undefined) were, in that order, 0.786% and 4.64%.
The like results for `CCn1ncc2c1C(COC)CN(Cc1ccc(OC)cc1)C2` (centres undefined) were, in that order, -4.44% and -3.46%.
The like results for `Cc1n[nH]c(C(=O)NCc2ccnc(OCC(F)(F)F)c2)c1Br` were, in that order, -3.15% and 9.67%.
With `Cc1cnn(CC2CCCCN2CC(=O)NCc2ccccn2)c1` (centres undefined), the results for the Percent Effect in experiment [1] and in experiment [2] were -0.659% and 0.25%, respectively.
The like results for `CC(C)(C)NC(=O)NC(=O)CNC(C)(C)c1ccc2c(c1)OCCO2` were, in that order, 0.459% and 41.7%.
With `CN(C)CCN1CCOCC2(C1)CN(Cc1ccsc1)CCO2` (centres undefined), the Percent Effect in experiment [1] amounted to 6.63%; in experiment [2], 3.8%.
As for `CN(C)C(=O)CC1CC2(CCN(c3ncccn3)CC2)c2ccccc21` (centres undefined), the figures for the Percent Effect in experiment [1] and in experiment [2] were 2.97% and -6.02%, respectively.
The like results for `OCCOCCN1CCCC1c1nc2cc(F)ccc2[nH]1` (centres undefined) were, in that order, -5.15% and -4.14%.
The like results for `COc1cc(C(=O)NC(CC(=O)O)c2cccs2)cc(Cl)c1OC` (centres undefined) were, in that order, 3.71% and -19.3%.
The like results for `COC1CCCN(Cc2nc(Cc3ccccc3F)no2)C1` (centres undefined) were, in that order, -7.18% and 6.38%.
Consider `O=C1CC(c2cccs2)c2snc(C(=O)O)c2N1` (centres undefined), for which the Percent Effect in experiment [1] was -3.23%; in experiment [2], -4.3%.
The like results for `CCCn1nc2c(cc1=O)CN(CCCN1CCCC1=O)CC2` were, in that order, 10.1% and 12.4%.
`c1cnn(CCN2CCOC(Cn3cncn3)C2)c1` (centres undefined): the Percent Effect in experiment [1] was 0.685%; in experiment [2], -9.56%.
As for `c1ncc(Nc2nccc(C3CCCCN3CC3CCCCC3)n2)cn1` (centres undefined), the Percent Effect in experiment [1] was 0.28%; in experiment [2], -0.91%.
The like results for `O=C(c1cc(C2CC2)on1)N1CC[C@]2(C[C@H](Oc3cccnc3)CO2)C1` were, in that order, 6.67% and 7.42%.
The like results for `O=C(Cc1csc(-c2ccc(Cl)cc2)n1)NC(C(=O)O)c1ccccc1` (centres undefined) were, in that order, 1.86% and -21.9%.
Turning to `Fc1ccc(CN2CCCN(Cc3cscn3)CC2)cc1`, the figures for the Percent Effect in experiment [1] and in experiment [2] were 1.87% and 2.42%, respectively.
The like results for `O=C(c1ccccn1)N1CCN(c2ccc(-c3cccnc3)nn2)CC1` were, in that order, -6.42% and -48.3%.
With `Cc1cc(CN(C)C(=O)NC2CCN(Cc3ccccc3)C2)no1` (centres undefined), the Percent Effect is 2.94% in experiment [1] and -10.9% in experiment [2].
The like results for `Cc1cnn(CCNCC(=O)NCc2ccccc2)c1` were, in that order, 1.29% and 10.2%.
The like results for `Cc1ccc(CNC(=O)N2CCN(Cc3ccsc3)CC2)n1C` were, in that order, 0.896% and -31.3%.
The like results for `CCc1nc2n(n1)CC(NCc1ncc(-c3ccccc3)o1)CC2` (centres undefined) were, in that order, 0.562% and 9.14%.
Turning to `CC(=O)N(C)c1nc(CN2CCOC(Cn3cccn3)C2)cs1` (centres undefined), the Percent Effect in experiment [1] was 3.18%; in experiment [2] it was -10.3%.
Turning to `O=C(c1ccc(C(F)(F)F)nc1)N1CCCC(n2cncn2)C1` (centres undefined), the Percent Effect in experiment [1] is -4.88%; in experiment [2], -8.71%.
The like results for `CC(=O)N(C)c1nc(CN2CCCCC2Cn2cncn2)cs1` (centres undefined) were, in that order, -3.1% and 9.21%.
The like results for `c1cnc(N2CCC3(CCN(Cc4ccncc4)CC3)CC2)nc1` were, in that order, -2.46% and 1.18%.
The like results for `O=C(c1ccco1)N1CCCC1C1CCN(Cc2ccccc2)CC1` (centres undefined) were, in that order, 4.64% and -11.3%.
As for `Cc1cnn(CC2CN(Cc3nnc(C4CC4)o3)CCO2)c1` (centres undefined), the Percent Effect was -2.56% in experiment [1] and 24.8% in experiment [2].
Regarding `COc1c(CNCc2cnn(C)c2)c(C(C)C)nn1C`, the Percent Effect in experiment [1] is -1.63%; in experiment [2], 6.94%.
The like results for `COCCO[C@@H]1CCN(C(=O)c2ccc(C)o2)[C@@H]1Cc1cccnc1` were, in that order, -0.436% and -14.3%.
The like results for `CN(C)S(=O)(=O)c1ccc(CN2CCCC2c2ccc[nH]2)o1` (centres undefined) were, in that order, -3.62% and 8.06%.
The like results for `NCC(=O)N1CCCC(c2cncc(Nc3ncccn3)n2)C1` (centres undefined) were, in that order, 1.44% and 1.91%.
For the compound `Cc1noc(CN2CCN(CC(C)O)CC2)n1` (centres undefined), the Percent Effect is -2.18% in experiment [1] and -6.53% in experiment [2].
For the compound `c1cnc2c(c1)cc([C@H]1CCCO1)n2CCN1CCCCC1`, the Percent Effect in experiment [1] is -0.551%; in experiment [2] it was -28.2%.

For the origin of these results see ChEMBL document CHEMBL3988442, “University of Dundee, Small-Polar-MMV Screening Library” (2021).
